Records with an inconclusive call do not appear. Unmarked numbers belong to inactive results. Calls follow the shape of the dose curve; as a rule, active = well fitted inhibition curve with a large enough effect; inconclusive = small, poorly fitted or top-dose-only effect; inactive = flat fitted curve, though single readings scatter.
What follows are compounds tested against Aldehyde dehydrogenase, mitochondrial (Homo sapiens) (UniProt P05091) (assay: qHTS for Inhibitors of the Aldehyde Dehydrogenase Family (ALDH2) Primary screen (AID 2061308;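 also: plate controls were vehicle for no effect and reference inhibitor for full effect; nearly all actives have a fitted effect of over 55% in size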)). Conditions: ALDH2 enzyme inhibition qHTS, 1536-well; series mostly up to 56 µM; activity change, negative = inhibition: at the top concentration.

Row | Structure (SMILES) | activity change, negative = inhibition
1 | COc1cccc(CNc2ccc(S(=O)(=O)Nc3nccs3)cc2)c1OC | 17.9%
2 | C/C=C1/CN2CC[C@]34C(=Nc5ccc(OC)cc53)C2C[C@@H]1C4(CO)C(=O)OC (stereo not given in full) | 13.8%
3 | C=C1[C@@H](O)[C@]2(O)OC[C@]34C2[C@]2(C)C(C[C@H]3OC(=O)[C@H](O)[C@@]14O)C(C)=CC(=O)[C@H]2O (stereo not given in full) | 3.02% [at 28 µM]
4 | CC[C@H]1C2CC3[C@@H]4N(C)c5ccccc5[C@]45C[C@@H]([C@H]2[C@H]5O)N3[C@@H]1O | 6.76%
5 | N#Cc1ccc(NC(=O)Nc2nnc(-c3ccncc3)s2)cc1Br | -5.53%
6 | Cc1[nH]c2ccccc2c1P(=S)(c1ccccc1)c1ccccc1 | -15%
7 | CCOc1ccc(CCNC(=O)c2cc3sccc3n2CCN(C)C)cc1OCC | 10.9%
8 | Cn1cc(Cl)c(C2N=C(Nc3nc4ccccc4o3)NC3=C2C(=O)CCC3)n1 (stereo not given) | -14.9%
9 | Cc1cc(-c2nnc3n2CCCCC3)c(C)n1-c1ccc(C(C)(C)C)cc1 | -0.886%
10 | CC(C)[C@H](NC(=O)c1nn(Cc2ccc(F)cc2)c2ccccc12)C(N)=O | -15.1%
11 | Cc1ccc2nc(NC3=NC(c4[nH]ncc4Cl)C4=C(CCCC4=O)N3)oc2c1 (stereo not given) | -26.7%
12 | CC(=O)OC[C@]12C[C@H](O)C(C)=C[C@H]1O[C@@H]1[C@H](O)[C@@H](O)[C@@]2(C)[C@]12CO2 | -1.27%
13 | COc1ccc2c3c([nH]c2c1)C(C=C(C)C)N1C(=O)C2CCCN2C(=O)C1C3 (stereo not given) | -5.6%
14 | O=C(Nc1nnc(-c2cccs2)o1)c1ccc(Cl)cc1 | 6.65%
15 | C=C1[C@@H]2CC[C@@]3(C)[C@H](c4ccoc4)OC(=O)C[C@]13O[C@H]1CC(=O)C(C)(C)[C@H](C(OC(C)=O)C(=O)OC)[C@]12C (stereo not given in full) | -0.234% [at 28 µM]
